Test [1] in a line: cAMP Responsive Elements (CRE) small molecule antagonists, cell-based qHTS assay: qHTS cell viability counter screen (AID 2060913). Note: nearly all actives have a fitted effect of over 40% in size. In outline:
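Cytotoxicity counter screen multiplexed with the CRE-bla antagonist read: HEK293T cells in DMEM with dialyzed FBS and 25 mM HEPES were treated 3 hrs under 0.25 uM final NKH477, then viability measured by CellTiter-Glo luminescence.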

Test [2] in a line: cAMP Responsive Elements (CRE) small molecule agonists, cell-based qHTS assay: qHTS cell viability counter screen (AID 2060914).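 Note: viability read after 3 h of compound exposure; nearly all actives have a fitted effect of over 50% in size.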 In short, it runs like this:
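CRE-bla HEK 293T cells, plated 18 h at 37 °C, were exposed to compounds for 3 h at 37 °C/5% CO2. Viability was then measured in the same wells by CellTiter-Glo luminescence after 30 min at room temperature.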
Background: In qHTS, concentration-response curves come from the screen itself.

Inconclusive results are not listed. A call without a number means that no potency is given here. The source made the active and inactive calls. Calls come from the whole dose curve; as a rule, active = well fitted cell-killing curve with a large enough effect in the repeat runs; inconclusive = weak or mixed curves, or effect the other way; inactive = flat fitted curve, though single readings scatter.

For the compound `CCC(C)(C#N)N=NC(C)(C#N)CC` (centres undefined), the Potency entry in test [1] and in test [2] was “inactive” throughout.
With `O=C(O)C(Br)Br`, the Potency result in test [1] and in test [2] was “inactive” each time.
In the case of `Cc1cc(O)ccc1Cl`, the Potency entry in test [1] and in test [2] was “inactive” in each case.
Take `O=Cc1ccc2c(c1)OCO2`: the Potency result in test [1] and in test [2] was “inactive” each time.
Turning to `CCCCn1cc[n+](C)c1C`, the Potency result in test [1] and in test [2] was “inactive” in each case.
For `Nc1ccc(-c2ccc(N)cc2)cc1`, the Potency entry in test [1] and in test [2] was “inactive” each time.
On to `Cc1[nH]c(=O)n(C(C)(C)C)c(=O)c1Cl`, for which the Potency entry in test [1] and in test [2] was “inactive” throughout.
With `O=[N+]([O-])c1cccc(CCl)c1`, the Potency entry in test [1] and in test [2] was “inactive” in each case.
As for `O=C(Cl)OCCOCCOC(=O)Cl`, the Potency entry in test [1] and in test [2] was “inactive” in each case.
Turning to `Nc1nc(N)nc(N)n1`, the Potency entry in test [1] and in test [2] was “inactive” throughout.
On to `ClCCOCCCl`, for which the Potency entry in test [1] and in test [2] was “inactive” throughout.
With `O=S(=O)(O)OOS(=O)(=O)O`, the Potency result in test [1] and in test [2] was “inactive” throughout.
On to `C/C(=N\NC(=O)Nc1cc(F)cc(F)c1)c1ncccc1C(=O)O`, for which the Potency entry in test [1] and in test [2] was “inactive” throughout.
`CNC(=O)Oc1ccccc1C(C)C`: the Potency entry in test [1] and in test [2] was “inactive” each time.
As for `BrCCc1ccccc1`, the Potency entry in test [1] and in test [2] was “inactive” each time.
Turning to `NNC(N)=O`, the Potency entry in test [1] and in test [2] was “inactive” throughout.
Regarding `c1ccc(CN2CCNCC2)cc1`, the Potency entry in test [1] and in test [2] was “inactive” throughout.
Consider `CC(=O)CC(c1ccc(Cl)cc1)c1c(O)c2ccccc2oc1=O` (centres undefined), for which the Potency result in test [1] and in test [2] was “inactive” throughout.
Turning to `CCOc1cccc(C2(N3CCN(c4ccccc4)CC3)CCC(C)CC2)c1` (centres undefined), the Potency entry in test [1] and in test [2] was “inactive” each time.
As for `O=S(=O)(O)C(F)(F)C(F)(F)C(F)(F)C(F)(F)C(F)(F)C(F)(F)F`, the Potency result in test [1] and in test [2] was “inactive” throughout.
In the case of `Cn1sc(Cl)cc1=O`, the Potency entry in test [1] and in test [2] was “inactive” throughout.
On to `CS(=O)(=O)NC(=O)c1cc(Oc2ccc(C(F)(F)F)cc2Cl)ccc1[N+](=O)[O-]`, for which the Potency result in test [1] and in test [2] was “inactive” in each case.

(Values after PubChem BioAssay (Tox21).)
